Source: PubChem BioAssay AID1903 (Southern Research Specialized Biocontainment Screening …, 2009)
Where “and” joins values, the source holds several entries; their conditions need not be identical. Identical values can stand only once. Hit rate of the full screen: of about 310,000 compounds, about 1,200 (0.39%) were called active. How the calls were made is not given here. A selection follows. Measured potencies and affinities stand elsewhere.

Each molecule was assayed against Large T antigen (Simian virus 40) (UniProt P03070) (assay: SV40 large T antigen inhibitors, biochemical (AID 1903)). Settings: SV40 large T antigen ATPase/helicase inhibition assay; at 20 µM; stronger effect = higher value.
Chain of Large T antigen (Simian virus 40) (P03070 whole entry, looked up): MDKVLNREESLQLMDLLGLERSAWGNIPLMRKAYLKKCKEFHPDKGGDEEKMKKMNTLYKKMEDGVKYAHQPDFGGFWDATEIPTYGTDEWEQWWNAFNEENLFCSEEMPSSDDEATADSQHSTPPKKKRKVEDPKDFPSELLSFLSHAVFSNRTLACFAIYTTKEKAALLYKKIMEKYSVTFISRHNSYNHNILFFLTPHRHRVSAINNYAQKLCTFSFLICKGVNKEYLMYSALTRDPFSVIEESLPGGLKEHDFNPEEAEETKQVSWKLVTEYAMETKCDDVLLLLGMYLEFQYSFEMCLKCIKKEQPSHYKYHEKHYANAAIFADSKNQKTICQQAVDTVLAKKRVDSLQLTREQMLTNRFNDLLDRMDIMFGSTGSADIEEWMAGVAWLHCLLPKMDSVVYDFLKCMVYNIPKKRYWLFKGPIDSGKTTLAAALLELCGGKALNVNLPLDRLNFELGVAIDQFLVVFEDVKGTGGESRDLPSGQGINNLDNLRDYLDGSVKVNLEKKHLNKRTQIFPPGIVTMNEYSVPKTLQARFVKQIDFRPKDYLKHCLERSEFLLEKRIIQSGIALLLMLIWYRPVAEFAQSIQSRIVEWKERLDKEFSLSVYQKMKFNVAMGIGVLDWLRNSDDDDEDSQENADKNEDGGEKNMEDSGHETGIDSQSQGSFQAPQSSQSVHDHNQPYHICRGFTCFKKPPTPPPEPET

inhibition, inactive:
CCn1c(SCC(=O)Nc2nccs2)nnc1-c1ccc(S(=O)(=O)N2CCCCCC2)cc1 -0.295%
Cc1ccc(S(=O)(=O)N2CCCC(C(=O)NCC3CCCO3)C2)cc1 (configuration not stated) 3.23%
CC1CN(S(=O)(=O)c2ccccc2)C(C)CN1S(=O)(=O)c1ccccc1 (configuration not stated) 8.4%
CN1CCN(S(=O)(=O)c2ccc(Cl)cc2)CC1 0.99%
Cc1ccc(S(=O)(=O)N2CCN(S(=O)(=O)c3ccccc3)C2)cc1 6.18%
O=S(=O)(c1ccc(Cl)cc1)N1CCCCCC1 20.7%
CCCN(CCC)C(=O)Cc1coc2ccc3ccccc3c12 3.36%
Cc1cc2cc(CNC(=O)Nc3ccccc3)ccc2n1C 4.59%
O=C1NCCN/C1=C\C(=O)c1ccc(Cl)cc1 12.3%
CCOc1ccc(NC(=O)COn2nnc3ccc(S(=O)(=O)N4CCOCC4)cc32)cc1 11.2%
Cc1c2cc(O)c(=O)cc-2oc2cc(O)c(O)cc12 57.6%
O=c1cc(-c2ccccc2[N+](=O)[O-])oc2ccccc12 1.45%
CCOc1ccccc1-c1c2cc(O)c(=O)cc-2oc2cc(O)c(O)cc12 15.8%
COc1ccc(OC)c(-c2c3cc(O)c(=O)cc-3oc3cc(O)c(O)cc23)c1 73.4%
CCOc1ccccc1NC(=O)CSc1nnc(CNC(=O)c2cc(OC)c(OC)c(OC)c2)o1 5.49%
COc1ccccc1CNC(c1ccccc1)c1ccccc1 21.1%
COc1ccc(C2NC(c3ccc(OC)c(OC)c3OC)C(C)C(=O)C2C)c(OC)c1OC (configuration not stated) -0.23%
CCc1c(C)nc(N)nc1Cl 10.9%
CCOC(=O)C(Sc1cc(C)nc(N)n1)C(C)=O (configuration not stated) 7.31%
O=C1C=C(Nc2ccc(Cl)cc2)CC(c2ccco2)C1 (configuration not stated) 24.2%
O=C1C=C(Nc2cccc(O)c2)CC(c2ccco2)C1 (configuration not stated) 6.63%
COc1ccccc1-c1ocnc1C(=O)N1CCN(S(=O)(=O)c2ccc(NC(C)=O)cc2)CC1 4.74%
CCOC(=O)c1c(C)nc2ccccc2c1-c1ccccc1 5.96%
COc1ccc(N/C=C/C(=O)C(F)(F)F)cc1 9.63%
CN(C)c1ccc(N/C=C/C(=O)C(C)(C)C)cc1 27.8%
CN(C)c1ccc(N/C=C/C(=O)c2ccc(F)cc2)cc1 18.2%
O=C(/C=C/Nc1ccccc1)c1ccccc1 10.3%
Cc1ccc(-c2nn(-c3ccccc3)cc2C(N)=O)o1 1%
COc1ccc(CN2CCN(C(=O)CCC(=O)Nc3nnc(C(F)(F)F)s3)CC2)cc1F 25.2%
CCn1c(C)nc2cc(C(=O)N/N=C(\C)c3ccc(N4CCOCC4)cc3)ccc21 9.23%
O=C1[C@H]2CCCC[C@H]2C(=O)N1CCCCN1CCN(c2nsc3ccccc23)CC1 11.2%
Oc1c(CN2CCCC(C(F)(F)F)C2)cc(Cl)c2ccccc12 (configuration not stated) 6.33%
COc1ccc(CN2C(=O)CSCC2=O)cc1OC 23.5%
CC1CCCN(S(=O)(=O)c2cnc[nH]2)C1 (configuration not stated) 16.4%
Cc1ccc(S(=O)(=O)Cc2ccc([N+](=O)[O-])cc2)cc1 12.8%
CC(=O)c1ccc([N+](=O)[O-])c(CS(=O)(=O)c2ccc(Cl)cc2)c1 2.52%
C=CCNc1nc(-c2cc3ccccc3o2)cs1 16.7%
COc1ccc([C@@H]2CC=C(C(=O)O)[C@H](c3cccc(Cl)c3)N2S(=O)(=O)c2ccccc2C)cc1 20.5%
COc1ccc(-c2cc(=O)c3ccccc3o2)cc1 4.04%
COc1ccc(-c2cc(=O)c3c(OC)c(OC)c(OC)c(OC)c3o2)cc1OC 8.13% and 2.63% and 16.4%
COc1cc(-c2cc(=O)c3c(O)c(OC)c(OC)c(OC)c3o2)cc(OC)c1OC 1.45%
COc1cc(-c2cc(=O)c3c(O)cc(O)cc3o2)ccc1O 11.8%
Nc1nnc(-c2cccc([N+](=O)[O-])c2)o1 -0.81%
CCCCCCn1cc(C(=O)OCC)c(=O)c2cc(F)c(F)cc21 20.5%
CCC(C)C(NC(=O)C(N)CC(C)C)C(=O)NC(CCC(=O)OCc1ccccc1)C(N)=O (configuration not stated) -6.23%
O=C(O)c1cc(NCc2cccs2)ccc1N1CCOCC1 16.1%
CC(=O)Nc1ccc(NCc2cccs2)cc1 15.1%
COC(=O)c1cc(NCc2cccs2)ccc1N1CCOCC1 36.1%
O=C(O)c1ccc(NCc2cccs2)cc1 5.7%
O=C(COC(=O)COc1ccccc1[N+](=O)[O-])Nc1ccc(S(=O)(=O)N2CCCCC2)cc1 9.97%
CC(=O)Nc1ccc(NC(=O)CSc2nnc(NC(=O)c3cccc(F)c3)s2)cc1 7.35%
COc1ccc(CC2(CO)COc3ccccc3C2=O)cc1 (configuration not stated) 18%
CCn1c(SCC(=O)Nc2cc(OC)ccc2OC)nnc1C1CCCCC1 5.72%
CN(C)C(=O)COC(=O)c1cc(Cl)cc(Cl)c1N 7.1%
CCOC(=O)C1=C(CCc2ccccc2)NC(=O)NC1c1ccc(C#N)cc1 (configuration not stated) 13.1%
O=C1C(Cl)=C(N2CCOCC2)C(=O)N1c1ccccc1F 11.2%
O=C(Nc1ccc(N2CCOCC2)cc1)C1CCN(S(=O)(=O)c2ccccc2F)CC1 13.6%
O=C1C(Cc2ccccc2)Nc2ncnc(N3CCOCC3)c2N1Cc1ccc(Cl)cc1 (configuration not stated) 9.83%
COc1ccc(N=c2sc3ccccc3n2C)cc1 7.43%
Cn1c(=Nc2ccccc2)sc2ccccc21 -5.34%
CC1CCCCN1c1ncnc2ccccc12 (configuration not stated) 0.555%
CC(C)OC(=O)Cc1nc2sc(-c3ccccc3)cc2c(=O)[nH]1 6.88%
